Screens: PubChem BioAssay, several laboratories
697 NFkB inh = inhibitors of PMA/ionomycin-induced NF-kB reporter, 697 cells, primary screen, B-cell NF-kB inhibitor project, cell-based, luminescence, uHTS; 697 B-cell NF-kB luciferase reporter, 16 h; inhibition, % at 4 µM; 0.33% of 330,000 active; in the data active = inhibition above about 35%
Bfl-1 A1 inh = caspase 3/7 activation in MEF A1-2A-BIM cells, primary screen, A1 inhibitor project, cell-based, luminescence, HTS. Caspase-Glo 3/7 luminescence, 3 h; percent of clofoctol response, vehicle zero. caspase activation, % (concentration not given with the values). 0.066% of 330,000 active. AID 2462, 2010;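 active = over half of replicate activation scores above 10%, or exactly half above 10 with the replicate mean above 10; inconclusive = replicate mean below 10 yet half the replicates above 10; inactive = over half of replicates below 10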
NTR1 ag = agonists of human NTR1, primary screen, imaging, U2OS cells, beta-arrestin-GFP, high content | Neurotensin receptor type 1 (Homo sapiens), P30989 | NTR1-U2OS beta-arrestin-GFP spot imaging, agonist mode | activation, % at 20 µM | 0.17% of 330,000 active | AID 493036, 2011;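 active = activation at or above 40% of the spot to cytoplasm intensity ratio, with at least 20 cells analyzed; inconclusive = wells under 20 cells, flagged as cytotoxic or low count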;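 also: 0% = DMSO without peptide and 100% = 100 nM NTR1 peptide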
Jurkat NFkB inh = inhibitors of induced NF-kB luciferase reporter, primary screen, TCR NF-kB activation inhibitor project, cell-based, luminescence, uHTS. Jurkat, PMA/ionomycin-induced NF-kB luciferase reporter. 0.53% of 330,000 active. inhibition, % at 4 µM; in the data active = inhibition above about 50%
Mdm2 MdmX PPI = inhibitors of human Mdm2-MdmX association, primary screen, cell-based, luminescence, split luciferase, SaOS-2, uHTS. 3% of 330,000 active. AID 485346, 2010. Protein Mdm4 (Homo sapiens) + E3 ubiquitin-protein ligase Mdm2 (Homo sapiens), …. SaOS-2 split-luciferase Mdm2/MdmX complementation. inhibition, % at 8 µM;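 active = inhibition of at least 50% at 8 µM in the primary screen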
Target sequence (O15151 whole entry, looked up): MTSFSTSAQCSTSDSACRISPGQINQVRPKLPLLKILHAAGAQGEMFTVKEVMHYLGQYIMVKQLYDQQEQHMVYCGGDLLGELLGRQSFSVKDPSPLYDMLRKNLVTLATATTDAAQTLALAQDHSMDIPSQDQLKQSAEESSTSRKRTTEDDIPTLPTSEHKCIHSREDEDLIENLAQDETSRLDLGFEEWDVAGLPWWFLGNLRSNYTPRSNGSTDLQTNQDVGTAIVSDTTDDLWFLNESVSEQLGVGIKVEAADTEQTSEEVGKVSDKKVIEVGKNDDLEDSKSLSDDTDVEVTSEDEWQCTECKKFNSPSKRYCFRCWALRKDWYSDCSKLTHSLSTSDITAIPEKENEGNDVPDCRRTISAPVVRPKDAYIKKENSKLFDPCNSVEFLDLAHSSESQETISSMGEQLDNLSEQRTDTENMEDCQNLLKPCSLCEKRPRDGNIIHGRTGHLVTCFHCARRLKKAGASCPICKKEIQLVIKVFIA
Target sequence (Q00987 whole entry, looked up): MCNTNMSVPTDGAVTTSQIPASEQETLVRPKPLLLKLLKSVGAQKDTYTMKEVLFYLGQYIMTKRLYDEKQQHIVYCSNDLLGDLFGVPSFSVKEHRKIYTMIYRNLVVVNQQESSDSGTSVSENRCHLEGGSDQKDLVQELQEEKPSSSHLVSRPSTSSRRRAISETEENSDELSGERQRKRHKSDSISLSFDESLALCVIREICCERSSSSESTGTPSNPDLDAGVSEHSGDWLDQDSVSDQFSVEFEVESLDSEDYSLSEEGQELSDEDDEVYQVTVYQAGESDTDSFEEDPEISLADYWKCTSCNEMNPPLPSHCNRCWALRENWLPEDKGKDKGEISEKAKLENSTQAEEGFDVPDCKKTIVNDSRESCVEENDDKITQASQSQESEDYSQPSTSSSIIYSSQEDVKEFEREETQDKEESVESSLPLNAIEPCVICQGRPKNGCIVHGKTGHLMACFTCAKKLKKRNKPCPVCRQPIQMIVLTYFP
Beta cell apopt = inhibitors of cytokine-induced beta cell apoptosis, primary screen, luminescence; INS-1E cytokine-induced death, ATP luminescence, 48 h; percent of positive-control rescue, neutral wells zero; protection from apoptosis, % (concentration not given with the values); 0.8% of 300,000 active; AID 435005, 2010;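 active = Every replicate reaches about 75%, or at least half do and their mean reaches it too, limit read from the data; inconclusive = At least half of replicates reach the limit but their mean does not; inactive = Under half of replicates reach the limit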;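 also: 0% = cytokine-treated negative control wells and 100% = positive control rescue; higher means more ATP so stronger rescue from cytokine killing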
Mdm2-MdmX conf = Mdm2-MdmX complex disruptors, retested hits, confirmation, luminescence, single concentration. inhibition, % at 8 µM. Mdm2-MdmX binding, luminescent assay. 55% of 10,000 active. shares compounds with Mdm2 MdmX PPI; in the data active = inhibition above about 40%
Full FLuc ctr = full-length luciferase signal inhibition, confirmation, counter-screen for Mdm2/MdmX interaction inhibitor project, cell-based, single concentration, SaOS-2. shares compounds with Mdm2 MdmX PPI. SaOS-2 full-length luciferase counterscreen, luminescence. inhibition, % at 8 µM. 77% of 6,200 active. AID 504607, 2011;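 active = mean inhibition at 8 µM reaching about 37%, which flags the compound as non-specific, limit read from the data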;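 also: p53-null SaOS-2 cells with luciferase driven by a doxycycline-inducible promoter; compound on cells about two nights before reading with doxycycline added after day one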
Active calls of the source: *; ? = inconclusive; . = no result given. This is a sample that favours compounds with a hit; in the whole collection about 3.8% have one here.

SMILES | 697 NFkB inh | Bfl-1 A1 inh | NTR1 ag | Jurkat NFkB inh | Mdm2 MdmX PPI | Beta cell apopt | Mdm2-MdmX conf | Full FLuc ctr
CCN1CCN(Cc2c(O)ccc3c2O/C(=C\C=C\c2ccccc2)C3=O)CC1 | -12 | 1 | 11 | -6 | 96* | 5 | 59* | 37*
O=C(CNC(=O)c1cccc(Cl)c1)NCCCSc1ccccc1 | -19 | 0 | -1 | -5 | 13 | -18 | . | .
CCCCN(C(=O)CCC(=O)Nc1cc(C)on1)C(C(=O)NC1CCCC1)c1ccccc1C (centres undefined) | 5 | 0 | -2 | 1 | 8 | -3 | . | .
CCOC(=O)c1c(CSC(=N)N)n(-c2ccc(C)cc2)c2cc(Br)c(OC(C)=O)cc12 | -32 | 0 | 19 | -6 | 92* | 9 | 9 | .
Cc1nn(-c2ccc(N3CCOCC3)nn2)c(C)c1CCC(=O)NCc1ccccc1F | -57 | 0 | 0 | -24 | -5 | -8 | . | .
Cn1c(SCC(=O)NC(=O)Cc2ccccc2)nnc1-c1ccc(F)cc1 | 21 | 0 | 2 | 7 | 18 | 3 | . | .
Cc1ccc(C)c(S(=O)(=O)N2CCN(C(=O)c3ccnn3C)CC2)c1 | 11 | 0 | 0 | -3 | 14 | -2 | . | .
COc1ccc(CN=C2NC(=O)CC(C(=O)Nc3ccccc3C)S2)cc1 (centres undefined) | 10 | -1 | -1 | 2 | -15 | -2 | . | .
COc1cccc(/C=N/NC(=O)c2cc(-c3cccn3C)n[nH]2)c1O | 4 | -2 | 1 | 35 | 53* | 26 | 64* | 32
CCOc1ccc(NC(=O)Cn2nnc(C(=O)NCc3ccc4c(c3)OCO4)c2N)cc1 | 10 | 0 | 0 | 10 | 52* | . | 18 | .
O=C(Nc1ccc([N+](=O)[O-])cc1)C1CC1(c1ccccc1)c1ccccc1 (centres undefined) | 16 | 0 | 13 | 11 | 46 | -6 | . | .
CC1(C)Cc2c(sc(NC(=O)c3ccc(C(=O)c4ccccc4)cc3)c2C#N)C(C)(C)N1 | -28 | 0 | 1 | 15 | 52* | -1 | 35 | 95*
COc1cc2c(cc1OC)CN(C(=O)/C=C/c1ccc([N+](=O)[O-])cc1)CC2 | 3 | 2 | 1 | 15 | 32 | -5 | . | .
COc1ccccc1N(C(=O)c1snc(C(N)=O)c1N)C(C(=O)NC1CCCC1)c1ccc2ncccc2c1 (centres undefined) | 7 | 0 | 2 | 8 | 12 | -4 | . | .
C=CCN1C(=O)c2ccc(C(=O)Nc3ccccn3)cc2C1=O | 17 | -1 | 1 | 7 | 5 | -6 | . | .
CCC1(c2ccccc2)NC(=O)N(CC(=O)Nc2ccc(OC)nc2)C1=O (centres undefined) | -13 | 1 | 0 | -6 | -15 | -1 | . | .
CCCNC(=O)c1ccc2c(=O)c(O)c(-c3ccc(C)cc3)[nH]c2c1 | -64 | 0 | -1 | 10 | 58* | 82* | 51* | 48*
CN(C)CCCN(C(=O)CCSc1ccccc1)c1nc2cc3c(cc2s1)OCO3 | 13 | 0 | 2 | 10 | 53* | -12 | 38 | .
N#C/C(=N\Nc1ccc(Cl)cc1)C(=O)c1ccsc1 | -75 | 0 | 5 | -5 | 69* | 64 | 39 | 74*
CCOc1ccc(Oc2ccc(NS(=O)(=O)c3cc(C(=O)O)ccc3Cl)cc2)cc1 | 12 | -1 | 0 | -6 | 14 | -3 | . | .
CCOc1cc(/C=C2/NC(=S)NC2=O)ccc1OCc1ccc([N+](=O)[O-])cc1 | 19 | 0 | 11 | 2 | 60* | 41 | 35 | .
